Among the data in PubChem BioAssay AID602447 (National Center for Advancing Translational Sciences (NCATS), 2012) are max inhibition values, retold here.

Records with an inconclusive call do not appear. Calls of active or inactive are those of the source. No rule for the calls is given here.

For this experiment, the target named is Beta-2 adrenergic receptor (Homo sapiens) (UniProt P07550). The experiment is described as follows: qHTS for antagonists of the Thyroid Stimulation Hormone Receptor: Hit Validation with Beta-2 Adrenergic Receptor. Particulars: B2AR-expressing cells, cAMP HTRF, antagonist counterscreen; hits give high values. An excerpt: The thyroid-stimulating hormone receptor (TSHR) is a member of the 7 trans-membrane-spanning receptor (7TMR) family of cell surface receptors. TSHR-mediated hyperthyroidism is important in thyroid pathology. The development of small molecule antagonists of TSHR may lead to therapeutic approaches for TSHR-mediated hyperthyroidism caused by constitutively activating mutations or stimulating auto-antibodies associated with Graves' disease. Graves' disease is the leading cause of hyperthyroidism and is caused by autoantibodies that stimulate TSHR (TsAbs) causing thyroid growth and unregulated overproduction of thyroid hormones and existing treatments have liabilities (agranulocytosis). In addition, TSHRs are known to be expressed in multiple extrathyroidal tissues including bone, brain, kidney, testis, fat and cells of the immune system but the role of the TSHR in these tissues is not clear. Therefore, TSHR antagonists/inverse agonists could be used as probes of extrathyroidal TSHR function. Finally, TSHR inverse agonists, which are a subclass of antagonists that inhibit agonist-independent (or basal or constitutive) TSHR signaling, could be used to inhibit TSH-independent signaling in patients with recurrent or metastatic thyroid cancer who are receiving thyroid hormone to suppress TSH. In collaboration between scientist from the NCGC and the NIDDK, a miniaturized HTRF high-throughput screen was developed. It's a cell based assay, where an anti cAMP antibody contains a fluorescent cryptate tag (excitation 337 nm; emission 620 nm) and the acceptor is cAMP-d2 (excitation 620 nm; emission 665 nm). When antibody and cAMP-d2 interact and are excited by a 337 nm light, a FRET occurs resulting in emission at 665 nm. The assay is competition between cAMP-d2 and cAMP (from the cell lysate). The homogeneous protocol allows for one step dispense after stimulation that is automation friendly. This is a hit validation assay in a counterscreen using beta-2 adrenergic receptor, a closely related hormone receptor NIH Chemical Genomics Center [NCGC] NIH Molecular Libraries Probe Centers Network [MLPCN] Grant: MH090855 Assay Provider: Marvin Gershengorn, NIDDK
Sequence of Beta-2 adrenergic receptor (Homo sapiens) (P07550 whole entry, looked up): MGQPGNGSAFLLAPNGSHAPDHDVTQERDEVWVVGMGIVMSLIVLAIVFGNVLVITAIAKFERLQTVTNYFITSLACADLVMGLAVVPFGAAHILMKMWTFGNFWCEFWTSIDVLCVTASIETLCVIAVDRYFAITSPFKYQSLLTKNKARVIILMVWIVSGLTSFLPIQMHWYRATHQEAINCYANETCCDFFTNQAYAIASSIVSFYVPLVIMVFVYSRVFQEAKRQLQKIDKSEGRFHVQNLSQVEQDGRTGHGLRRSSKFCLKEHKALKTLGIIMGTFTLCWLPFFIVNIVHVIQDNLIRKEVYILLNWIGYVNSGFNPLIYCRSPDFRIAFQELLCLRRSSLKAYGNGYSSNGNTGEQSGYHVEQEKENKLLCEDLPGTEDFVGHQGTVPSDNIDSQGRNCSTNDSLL
An anti cAMP antibody contains a fluorescent cryptate tag (excitation 337 nm; emission 620 nm) and the acceptor is cAMP-d2 (excitation 620 nm; emission 665 nm). When antibody and cAMP-d2 interact and are excited by a 337 nm light, a FRET occurs resulting in emission at 665 nm. The assay is competition between cAMP-d2 and cAMP (from the cell lysate). The homogeneous protocol allows for one step dispense after stimulation that is automation friendly.
For orientation: Quantitative high-throughput screening tests each substance at several concentrations.
As to `O=c1cc(C(F)(F)F)[nH]c2c(C(F)(F)F)cccc12`, the max inhibition is 88.6% (active).

Regarding `O=C1NC(=S)S/C1=C\c1ccc(SCc2ccccc2)o1`, the max inhibition was 92.6% (active).

On to `COc1ccc(-c2csc(/C(C#N)=C\c3ccc(O)c([N+](=O)[O-])c3)n2)cc1OC`, for which the max inhibition was 94.4% (active).

Consider `O=C(Nc1ccc(Oc2ccc(Cl)cc2)c(Cl)c1)c1cc(I)cc(I)c1O`, for which the max inhibition is 91.3% (active).

On to `O=C1/C(=C\c2cc([N+](=O)[O-])ccc2O)SC(=S)N1Cc1ccc(Cl)cc1`, for which the max inhibition is 90.7% (active).

Regarding `CCn1nc([N+](=O)[O-])c(C(C#N)c2nc3cc(C(F)(F)F)ccc3s2)c(Cl)c1=O` (centres undefined), the max inhibition is 94.3% (active).

Consider `Cc1ccc(-n2[nH]c(C)c(/C=N/Nc3ccc([N+](=O)[O-])cc3[N+](=O)[O-])c2=O)cc1C`, for which the max inhibition was 88.7% (active).

Take `O=C(COc1cccc2ccccc12)Nc1ccc(Cl)cc1C(=O)O`: the max inhibition was 85.8% (active).

Take `COc1ccc(OCC(=O)NC(=S)Nc2ccc(N3CCOCC3)c(Cl)c2)cc1`: the max inhibition is 89.7% (active).

In the case of `Oc1c(Cl)cc(Cl)c(Cl)c1Cc1c(O)c(Cl)cc(Cl)c1Cl`, the max inhibition was 96.4% (active).

Consider `O=C(Nc1nc(-c2ccccc2)cs1)c1ccccc1NS(=O)(=O)c1ccc(F)cc1`, for which the max inhibition was 96% (active).

With `O=S(=O)(Nc1cc(Cl)ccc1-n1cncn1)c1cc(Br)ccc1Br`, the max inhibition was 72.6% (active).

With `CC(=O)Oc1c(C)cc(Cl)cc1C(=O)Nc1ccc([N+](=O)[O-])cc1Cl`, the max inhibition was 82.9% (active).

Regarding `CCSC1=NSC2=NC(=O)/C(=C\c3coc4ccccc4c3=O)C(=N)N12`, the max inhibition is 96.6% (active).
